Calls of active or inactive are those of the source.

A short description of assay [1]: small molecules captured by biotinylated probe aFSTL3 – biochemical, small-molecule microarray, fluorescence 635/667, stem cell growth factor project, primary screen (AID 1064).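 Note: measures binding of the biotinylated anti-FSTL3 antibody to printed compounds.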 The settings on record: higher = more signal.
Assay [2] is described as follows: binders from COS7 lysate, DM2A8 probe, primary screen, torsin A project, cell lysate, small-molecule microarray, fluorescence 635/667 (AID 1065). The settings on record: higher = more signal, COS7 lysate expressing mutant human TOR1A.
Assay [3] can be described thus: small molecules captured by biotinylated probe aFGF2 – biochemical, small-molecule microarray, fluorescence 635/667, stem cell growth factor project, primary screen (AID 1067).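 Note: measures binding of biotinylated aFGF2 protein to printed compounds on slides; z-score merges feature fluorescence and signal-to-noise across triplicate slides.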 Particulars: higher = more signal.
Assay [4] is described as follows: small molecules captured by biotinylated probe aFGF10 – biochemical, small-molecule microarray, fluorescence 635/667, stem cell growth factor project, primary screen (AID 1071).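 Note: score merges 667 nm spot intensity and signal to noise from triplicate slides.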 The settings on record: higher = more signal.
Assay [5] has as its target Neurogenic locus notch homolog protein 2 (Homo sapiens) (UniProt Q04721). As to the kind of experiment: small molecules binding Notch2 protein – biochemical, small-molecule microarray, 635 nm fluorescence, stem cell growth factors, primary screen (AID 1073). The settings on record: higher = more signal.
Assay [6] deals with Pro-neuregulin-1, membrane-bound isoform (Homo sapiens) (UniProt Q02297). As to the kind of experiment: small molecules binding neuregulin-1 protein – biochemical, small-molecule microarray, fluorescence 635/667, psychiatric disease protein project, primary screen (AID 1075).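 Note: score combines 667 nm spot fluorescence with signal to noise.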 The settings on record: NRG1 binding, 635 nm fluorescence, higher = more signal.
Pro-neuregulin-1, membrane-bound isoform (Homo sapiens), sequence (Q02297 whole entry, looked up, the tested form may be a part, canonical isoform): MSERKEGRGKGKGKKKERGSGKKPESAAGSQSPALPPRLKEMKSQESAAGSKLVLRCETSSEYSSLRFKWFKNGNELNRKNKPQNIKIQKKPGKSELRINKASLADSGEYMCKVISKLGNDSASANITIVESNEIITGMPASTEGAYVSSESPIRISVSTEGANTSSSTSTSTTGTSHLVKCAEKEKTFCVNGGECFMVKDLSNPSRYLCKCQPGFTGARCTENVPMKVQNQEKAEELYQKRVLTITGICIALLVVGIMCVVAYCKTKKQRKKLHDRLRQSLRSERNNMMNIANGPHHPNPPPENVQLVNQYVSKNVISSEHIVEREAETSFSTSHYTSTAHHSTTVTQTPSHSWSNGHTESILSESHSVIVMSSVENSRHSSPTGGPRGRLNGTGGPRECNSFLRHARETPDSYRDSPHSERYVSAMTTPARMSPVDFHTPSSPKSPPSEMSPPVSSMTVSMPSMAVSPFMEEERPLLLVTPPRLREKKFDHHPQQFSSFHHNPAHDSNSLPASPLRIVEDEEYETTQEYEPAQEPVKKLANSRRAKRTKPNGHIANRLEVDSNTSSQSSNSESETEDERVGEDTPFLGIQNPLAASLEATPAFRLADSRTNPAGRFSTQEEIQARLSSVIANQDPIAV
For assay [7], the system named is Neuregulin-1 EGF-like domain. As to the kind of experiment: small molecules binding NRG1 EGF domain – biochemical, small-molecule microarray, 635 nm fluorescence, primary screen (AID 1081).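 Note: binding of the protein to compounds printed on small-molecule microarray slides.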 The settings on record: higher = more signal.
Assay [8] can be described thus: FRG1 expression reporter modulators in myotubes – cell-based, C2C12 myotubes, firefly/Renilla luciferase, luminescence, FRG1 inhibition for FSHD, primary screen (AID 1084). Particulars: FRG1 promoter luciferase, higher = more signal, called active from +8 up or from −8 down.
Assay [9] can be described thus: small molecules captured by biotinylated probe aFST – biochemical, small-molecule microarray, fluorescence 635/667, stem cell growth factor project, primary screen (AID 1086).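 Note: score merges 667 nm fluorescence with signal-to-noise of each printed compound spot.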 Particulars: higher = more signal.
Assay [10] can be described thus: binders of probe aHhip on microarray, primary screen, stem cell growth factor project, biochemical, small-molecule microarray, fluorescence 635/667 (AID 1087).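 Note: score merges spot fluorescence at 667nm with spot signal to noise ratio.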 Particulars: higher = more signal.

Neurogenic locus notch homolog protein 2 (Homo sapiens), sequence (Q04721 whole entry, looked up, canonical isoform): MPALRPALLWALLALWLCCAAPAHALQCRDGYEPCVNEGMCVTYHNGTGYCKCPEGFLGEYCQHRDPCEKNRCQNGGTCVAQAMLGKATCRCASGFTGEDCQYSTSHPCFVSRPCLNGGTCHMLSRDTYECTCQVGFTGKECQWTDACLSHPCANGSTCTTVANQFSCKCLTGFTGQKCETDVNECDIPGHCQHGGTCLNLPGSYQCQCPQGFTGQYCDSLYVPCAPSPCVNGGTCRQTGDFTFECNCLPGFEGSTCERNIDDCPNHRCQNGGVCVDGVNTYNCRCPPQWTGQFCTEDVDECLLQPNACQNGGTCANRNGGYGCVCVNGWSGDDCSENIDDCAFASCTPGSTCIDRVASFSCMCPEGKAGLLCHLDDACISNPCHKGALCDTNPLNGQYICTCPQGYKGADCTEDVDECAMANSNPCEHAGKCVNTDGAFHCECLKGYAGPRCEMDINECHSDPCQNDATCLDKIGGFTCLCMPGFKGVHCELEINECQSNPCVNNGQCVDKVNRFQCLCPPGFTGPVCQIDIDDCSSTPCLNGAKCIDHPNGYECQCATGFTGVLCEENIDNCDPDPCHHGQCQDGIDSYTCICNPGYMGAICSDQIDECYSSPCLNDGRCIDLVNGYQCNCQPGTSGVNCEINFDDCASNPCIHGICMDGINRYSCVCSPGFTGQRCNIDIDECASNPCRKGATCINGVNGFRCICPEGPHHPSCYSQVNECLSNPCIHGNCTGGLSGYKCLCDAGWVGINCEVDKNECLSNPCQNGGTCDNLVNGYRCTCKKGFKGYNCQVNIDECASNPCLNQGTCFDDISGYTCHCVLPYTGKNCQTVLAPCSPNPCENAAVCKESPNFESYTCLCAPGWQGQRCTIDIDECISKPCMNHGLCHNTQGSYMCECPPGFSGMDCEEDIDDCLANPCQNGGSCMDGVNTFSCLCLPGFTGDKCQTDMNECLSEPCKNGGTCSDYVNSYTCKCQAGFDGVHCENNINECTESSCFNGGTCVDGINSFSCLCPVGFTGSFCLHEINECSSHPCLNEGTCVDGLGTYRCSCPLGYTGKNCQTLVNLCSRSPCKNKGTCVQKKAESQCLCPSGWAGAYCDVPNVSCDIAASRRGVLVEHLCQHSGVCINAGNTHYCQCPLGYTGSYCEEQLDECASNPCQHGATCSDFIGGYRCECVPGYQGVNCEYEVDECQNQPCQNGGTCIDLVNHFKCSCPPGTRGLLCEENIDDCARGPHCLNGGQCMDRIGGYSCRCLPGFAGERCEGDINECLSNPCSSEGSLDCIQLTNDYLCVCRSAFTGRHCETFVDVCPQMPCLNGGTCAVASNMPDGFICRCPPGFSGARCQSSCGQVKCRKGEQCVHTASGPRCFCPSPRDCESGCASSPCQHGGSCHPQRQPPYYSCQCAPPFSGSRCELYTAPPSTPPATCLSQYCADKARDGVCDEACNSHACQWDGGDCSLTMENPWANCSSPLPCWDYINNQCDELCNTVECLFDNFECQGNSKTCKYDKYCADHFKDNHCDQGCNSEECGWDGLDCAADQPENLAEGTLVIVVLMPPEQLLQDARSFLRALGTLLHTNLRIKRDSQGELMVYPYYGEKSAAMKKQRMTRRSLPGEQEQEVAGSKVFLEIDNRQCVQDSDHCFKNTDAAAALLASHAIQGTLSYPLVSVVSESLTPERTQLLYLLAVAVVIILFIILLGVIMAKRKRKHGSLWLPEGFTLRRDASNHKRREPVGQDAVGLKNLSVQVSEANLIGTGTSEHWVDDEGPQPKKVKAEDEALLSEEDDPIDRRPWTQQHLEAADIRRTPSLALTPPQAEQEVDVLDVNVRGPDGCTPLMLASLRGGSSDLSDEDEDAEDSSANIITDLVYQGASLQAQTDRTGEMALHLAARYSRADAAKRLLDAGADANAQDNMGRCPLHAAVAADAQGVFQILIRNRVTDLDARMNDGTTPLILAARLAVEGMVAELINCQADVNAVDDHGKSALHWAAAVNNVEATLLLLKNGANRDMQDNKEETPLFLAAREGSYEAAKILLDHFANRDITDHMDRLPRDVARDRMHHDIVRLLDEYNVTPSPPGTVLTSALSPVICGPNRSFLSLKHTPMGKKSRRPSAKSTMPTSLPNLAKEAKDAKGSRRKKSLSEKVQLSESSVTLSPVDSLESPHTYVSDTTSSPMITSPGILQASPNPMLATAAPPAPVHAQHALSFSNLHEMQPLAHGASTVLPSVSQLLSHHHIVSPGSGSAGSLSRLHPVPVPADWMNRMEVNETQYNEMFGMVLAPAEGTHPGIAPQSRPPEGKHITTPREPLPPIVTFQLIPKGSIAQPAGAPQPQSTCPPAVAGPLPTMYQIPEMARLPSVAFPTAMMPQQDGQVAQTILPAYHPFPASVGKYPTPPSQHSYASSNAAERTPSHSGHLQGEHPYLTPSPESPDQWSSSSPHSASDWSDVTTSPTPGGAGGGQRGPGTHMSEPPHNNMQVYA

Consider `CC(C)[Si](C#C[Si](C(C)C)(C(C)C)C(C)C)(O[C@H](C)c1cn(Cc2cccc(Cl)c2)nn1)C(C)C`, for which the composite z-score in [1] was -0.333; in assay [2], -0.0681; in [3], -0.123; in assay [4], 0.316; in assay [5] it was 0.496; in assay [6], 0.528. Also, the composite z-score in [7] was 0.94; in [9], 0.323; in [10] it was -0.0994. For the same molecule, in assay [8], the z-score is -1.14 (inactive).

For `N#Cc1ccc(NN2C(C(O)c3ccccc3)C=CC3C(=O)N(c4ccccc4)C(=O)C32)cc1` (stereo not given), the composite z-score in assay [1] was 0.0243; in [2] it was -0.0347; in assay [3] it was 0.111; in assay [4], 0.379; in assay [5] it was 0.639; in [6], 1.15. Further, the results for the composite z-score in [7], in assay [9] and in [10] were 1.09, 0.64 and -0.151, respectively. For the same molecule, in [8], the z-score was 0.474 (inactive).

In the case of `O=c1c2ccc(Br)cc2nc(-c2ccccc2)n1Cc1cccc(O)c1`, the composite z-score was 0.255 in [1]; 2.81 in assay [2]; -0.0774 in assay [3]; 0.556 in assay [4]; 0.701 in assay [5]; 1.81 in assay [6]. In addition, the composite z-score was 1.12 in assay [7], 0.831 in assay [9] and -0.181 in assay [10]. In addition, the z-score in assay [8] was 4.59 (inactive).

As to `CCCC=C(CCC)[C@@H](NS(=O)(=O)c1cccc2cccnc12)c1ccc(C(=O)OC)cc1`, the composite z-score amounted to 3.16 in assay [1]; 1.19 in assay [2]; 0.84 in [3]; 1.65 in assay [4]; 1.59 in [5]; 0.136 in assay [6]. For the same molecule, the composite z-score in assay [7] worked out at 0.83; in assay [9], 3.43; in assay [10], 0.754. Moreover, the z-score in [8] is 1.76 (inactive).

For the molecule `CCCCC(=C=CC[C@H](O)c1cccc(OCCO)c1)C[C@H](O)COCc1ccccc1`, the composite z-score is -0.0829 in assay [1]; 0.284 in assay [2]; -0.112 in assay [3]; 0.205 in [4]; -0.431 in [5]; -0.491 in [6]. The figures for the composite z-score in assay [7], in [9] and in assay [10] were 0.794, -0.11 and -0.28, respectively. Moreover, in assay [8], the z-score is -0.664 (inactive).

As to `C[C@@H]1ON(c2ccccc2)[C@H](c2ccccc2)[C@H]1C(=O)N1C(=O)OC[C@H]1Cc1ccccc1`, the composite z-score in assay [1] is -0.414; in [2], 0.464; in assay [3] it was -0.127; in assay [4], 0.464; in assay [5], 0.844; in [6] it was 0.243. The figures for the composite z-score in [7], in assay [9] and in [10] were 0.539, 0.138 and 0.0574, respectively. The z-score in assay [8] was -0.114 (inactive).

Turning to `COCCOC(=O)N1C(=O)[C@@]2(c3cc(C#CCNC(N)=O)ccc31)[C@H](C(N)=O)[C@H]1C(=O)O[C@H](c3ccccc3)[C@H](c3ccccc3)N1[C@@H]2c1ccc(OCCO)cc1`, the composite z-score was -0.147 in [1]; 0.0525 in assay [2]; -0.0139 in assay [3]; 0.309 in assay [4]; 1.16 in assay [5]; 0.564 in assay [6]. Besides, the composite z-score was 0.342 in assay [7], 0.459 in [9] and -0.0427 in assay [10]. The z-score in assay [8] is 1.34 (inactive).

In the case of `C[N+](C)(C)CCCCCCNC(=O)[C@H]1C[C@H]2C(=O)N3CCC[C@H]3C(=O)N2[C@H]1c1cccc(OCCO)c1`, the composite z-score in [1] is -0.238; in [2] it was 2.05; in assay [3] it was 0.0111; in [4] it was 0.573; in assay [5] it was 0.761; in assay [6], 0.577. Also, the composite z-score in assay [7] was determined as 1.42; in assay [9], 0.301; in [10], 0.154. For the same molecule, the z-score in assay [8] is 4.55 (inactive).

On to `C=CC[C@]1(C(=O)N2CCOCC2)N=C(c2ccc(OCCCO)cc2)O[C@H]1c1ccccc1CN=[N+]=[N-]`, for which the composite z-score in assay [1] is -0.0635; in [2], 1.3; in [3] it was 0.103; in [4], 1.04; in assay [5], 1.54; in assay [6], 1.77. For the same molecule, the composite z-score amounted to 1.3 in assay [7], 1.99 in [9] and 0.28 in [10]. Also, the z-score in assay [8] is -1.34 (inactive).

Regarding `COCCCNC(=O)[C@@H]1c2ccccc2C(=O)N(c2ccc(C)cn2)[C@H]1c1ccc(CO)cc1`, the composite z-score was 1.02 in assay [1]; -1.72 in [2]; -0.294 in assay [3]; -0.286 in assay [4]; -1.58 in [5]; 0.825 in assay [6]. Further, the composite z-score in assay [7] was -0.54; in [9] it was -0.939; in assay [10], -0.233. The z-score in [8] is 0.183 (inactive).

As for `C#CCOC(=O)N[C@H](C=CCCCC)c1ccccc1`, the composite z-score in assay [1] worked out at 0.209; in assay [2] it was 0.108; in [3] it was 0.0934; in [4], 0.239; in assay [5], 1.33; in assay [6], 2.33. Besides, the results for the composite z-score in assay [7], in assay [9] and in assay [10] were 1.31, 0.129 and 0.382, respectively. The z-score in assay [8] is -0.237 (inactive).

For the molecule `CC(C)CNC(=O)[C@@]1(C)c2ccccc2C(=O)N(Cc2ccccc2)[C@H]1c1ccc(CO)cc1`, the composite z-score in [1] is 1.69; in assay [2] it was -1.04; in assay [3], -0.206; in assay [4] it was -1.42; in [5], -0.762; in assay [6], 0.839. Moreover, the composite z-score in [7] is 0.614; in assay [9] it was 0.267; in assay [10], -0.164. Also, in assay [8], the z-score is -1.26 (inactive).

Take `CC(C)(C)OC(=O)CC[C@@]1(C(=O)N2CCCCC2)N=C(c2ccc(OCCCO)cc2)O[C@@H]1c1ccccc1CN=[N+]=[N-]`: the composite z-score in [1] was determined as 0.165; in [2] it was 0.159; in assay [3] it was 0.103; in [4], 0.355; in [5], 1.65; in [6], 1.98. For the same molecule, the composite z-score amounted to 1.22 in assay [7], 1.63 in assay [9] and 0.0854 in assay [10]. In assay [8], the z-score was -1.98 (inactive).

(Values after PubChem BioAssay.)
